Sampled rows, rich in hits. Any-hit rate of the full collection: about 10%.
3T3 cytotox: NIH 3T3 cell cytotoxicity; NIH 3T3 viability, CellTiter-Glo ATP luminescence, 48-72 h; Potency, µM (top dose mostly 96.7 µM), for inactives: at the highest dose activity change, negative = cytotoxicity, actives largely listed as inhibitors; 94,000 compounds, 4.3% hits; further: nearly all actives have a fitted effect of over 55% in size
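Mouse fibroblast NIH 3T3 cells, 400 per well, received compound via pintool and were incubated for 48 or 72 hr prior to CellTiter-Glo ATP luminescence measurement.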
hNpr1 antagonist: blocks ANP-stimulated signaling of human Npr1 receptor | HEK293 hNpr1 GloSensor cGMP, ANP-stimulated luminescence | Potency, µM (titrated, usually from 46.3 µM), inactives show at the top dose activity change, negative = inhibition, usual class: inhibitors | 76,000 compounds, 1.6% hits | AID 1347048; calls by dose curve; further: nearly all actives have a fitted effect of over 60% in size
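Compound pre-incubated 30 min at room temperature on GloSensor-loaded HEK293 cells stably carrying hNpr1 and the pGS-40F cGMP biosensor. Stimulation uses hNppA at 0.1 nM final; luminescence is taken at baseline and 20 min post-agonist.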
GPT2 inhibitor: GPT2 alanine aminotransferase inhibition; Q8TD30; Recombinant GPT2, coupled pyruvate oxidase/HRP Amplex Red fluorescence; Potency, µM (highest dose often 57.7 µM), inactives show top-dose activity change, negative = inhibition, usual class: inhibitors; 100,000 compounds, 0.25% hits; AID 1671188; further: nearly all actives have a fitted effect of over 60% in size
Target sequence (Q8TD30 whole entry, looked up): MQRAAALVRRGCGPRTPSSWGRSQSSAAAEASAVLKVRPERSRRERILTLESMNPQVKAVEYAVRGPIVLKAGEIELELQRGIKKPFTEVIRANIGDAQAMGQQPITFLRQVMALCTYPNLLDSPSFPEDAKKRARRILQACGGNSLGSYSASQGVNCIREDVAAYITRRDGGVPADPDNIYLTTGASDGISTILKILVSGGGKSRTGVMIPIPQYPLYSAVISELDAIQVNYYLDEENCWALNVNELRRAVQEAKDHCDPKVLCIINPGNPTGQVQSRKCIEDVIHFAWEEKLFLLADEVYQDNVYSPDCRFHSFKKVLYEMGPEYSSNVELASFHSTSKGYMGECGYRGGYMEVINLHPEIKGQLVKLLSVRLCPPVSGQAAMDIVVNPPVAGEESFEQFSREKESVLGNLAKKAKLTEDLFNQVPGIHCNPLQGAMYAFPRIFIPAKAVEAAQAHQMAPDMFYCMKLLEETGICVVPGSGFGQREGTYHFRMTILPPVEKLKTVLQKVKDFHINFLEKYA
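Fluorescence read-out: pyruvate from GPT2 turnover coupled to pyruvate oxidase, HRP and Amplex Red (0.2mM ThPP, 0.2U/mL PO and HRP, 50uM Amplex final). Substrates 250uM a-KG, 2mM L-alanine; enzyme 10ng/uL; 30 min RT.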
HEK293 tox: cytotoxic compounds in HEK 293 cells | HEK 293 viability, ATP luminescence (CellTiter-Glo), 48-72 h | Potency, µM (series often up to 115 µM), for the others: at the highest dose activity change, negative = cytotoxicity, hits mostly inhibitors | 94,000 compounds, 6.6% hits | AID 1345083; further: nearly all actives have a fitted effect of over 60% in size
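HEK 293 cells seeded at 250 cells/well were exposed to compound for 48 or 72 hr at 37 degree Celsius. Viability taken as ATP content by CellTiter-Glo luminescence.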
Luciferase inh: blocks purified firefly luciferase enzyme activity | purified P. pyralis luciferase, luminescence, biochemical | Potency, µM (doses to about 115 µM), actives largely listed as inhibitors | 76,000 compounds, 2.5% hits; further: nearly all actives have a fitted effect of over 65% in size
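Luminescence read by CCD imager after adding enzyme (10nM final) to wells holding compound, titrated in qHTS. Substrates 10uM each D-luciferin and ATP; buffer 50mM Tris acetate pH 7.5, 10mM Mg acetate, Tween-20, BSA.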
* = called active by the depositor; i = inactive; ? = inconclusive; nt = no result shown; ! = repeats disagree; [ ] = dose if it differs, or a comment. Unless noted, the call rests on the fitted dose curve; in most records, active means well fitted curve in the direction sought with a large enough effect; inconclusive means small, poorly fitted or top-dose-only effect, or another doubt; inactive means no such curve, though single readings can be large; an effect the other way counts as inactive or inconclusive. On the % scale 0 is the no-effect control and ±100 the full control effect; potency means the concentration at half of the fitted maximal effect.

SMILES	3T3 cytotox	hNpr1 antagonist	GPT2 inhibitor	HEK293 tox	Luciferase inh
CN(CCNC(=O)c1c(-c2ccccc2)cc(=O)n2c1CCC2)C1CCCCC1	-25%	nt	4%	?	nt
Cn1cc([C@@H](NC(=O)CCn2nnc3ccccc32)C2CC(O)C2)cn1 (stereo not given in full)	-12%	1%	3%	-12%	i
CCCNC(=O)NC[C@@H]1C=C(C)[C@H](Cc2nc3nc(OC)ccc3[nH]2)C[C@H]1C(C)C	89µM*	-19%[70.6 µM]	-12%[88.5 µM]	63µM*	i
CCOCC(=O)N1CCC2(CC1)NCCc1c2[nH]c2ccc(OC)cc12	-24%	3%	i	-10%	i
O=C(C1CCCN([S+](=O)([O-])c2cccc(C(F)(F)F)c2)C1)N1CCC(N2CCCC2=O)CC1 (stereo not given)	-27%	nt	?	-29%	nt
O=C(O)CCC(=O)N1Cc2ccccc2CC2(CCCN2Cc2ccccc2)C1 (stereo not given)	-6%	nt	i	-2%	nt
CN(Cc1ccc(F)cc1)C(=O)c1ccccc1	-19%[138 µM]	-11%[70.6 µM]	i	?	i
COC(=O)C1=C(C)N=C2SC=C(CC(=O)NCc3cccc(F)c3)N2C1c1ccccc1 (stereo not given)	?	-15%	-5%	?	i
Cn1cc(CN2CCNc3cc(-c4ccccc4)ncc3C2)cn1	-13%[138 µM]	3%[70.6 µM]	i	?	45µM*
O=C(O)c1cccc(-c2cccc(C(F)(F)F)c2)c1	-2%[138 µM]	nt	-11%[88.5 µM]	i	nt
COc1ccc(CN2C(=O)CO[C@H]3CN(C4CCOCC4)C[C@H]32)cc1	?	3%[70.6 µM]	3%[88.5 µM]	-2%[172 µM]	i
COc1ccccc1-c1cccc(CN2CCC(NC(=O)Nc3ccccc3F)CC2)c1	18µM*	nt	i	25µM*	nt
CCc1cc(=O)n(CC(=O)N2CCN(c3ccccc3F)CC2)c(N2CCOCC2)n1	?	-24%	i	40µM*	i
O=C(Cc1ccc(F)cc1)Nc1ccc2ncnc(N3CCCCC3)c2c1	35µM*	-16%	-9%	?	i
O=C1NC2(CCN(Cc3ccccc3C(F)(F)F)CC2)Oc2ccccc21	?	3%	4%	40µM*	i
Cc1oc(C(O)c2ccccc2F)nc1C(=O)Nc1ccc2[nH]ccc2c1 (stereo not given)	?	-8%[70.6 µM]	-1%[88.5 µM]	100µM*	63µM*
CCCOC1CCCN(C(=O)c2ccc3nc(-c4ccc(F)cc4)cn3c2)C1 (stereo not given)	-2%	0%	2%	25µM*	i
Cc1nn(-c2ccc(F)cc2)c(Oc2cccc(F)c2)c1CCC(=O)N(C)C(C)C	?	-17%	2%	50µM*	i
O=C(CCC1CCCCC1)NC1CCN(c2ccc(=O)n(CC3CC3)n2)CC1	?	?	2%	?	i
CN1CCN(c2ccc(-c3noc([C@@H]4CCCN4CCCc4ccccc4)n3)cn2)CC1	40µM*	4%[70.6 µM]	-4%[88.5 µM]	?	i
CCC(=O)N1CCN(c2nc3c(s2)CC(C(=O)N2CCCCC2)CC3)CC1 (stereo not given)	-18%	-4%	2%	-22%	i
COc1cccc(-c2cc(C(=O)N3CCC(Cn4cccn4)CC3)[nH]n2)c1	?	1%	2%	-1%	32µM*
CC(=O)N1CCc2nn(CC(=O)Nc3ccc(F)cc3C)c(=O)cc2C1	i	0%	i	12%	i
CC(C)(CC(=O)O)CC(=O)N1C[C@@H]2C[C@H](C1)c1ccc(-c3cc4ccccc4s3)c(=O)n1C2	-15%	-2%	?	-10%	22µM*
CCC(C)NC(=O)C1CCCN1Cc1cccc(-c2ccc(C)c(Cl)c2)c1 (stereo not given)	35µM*	nt	nt	22µM*	nt
CC(C)NC(=O)C1CCCCN1Cc1ccc(-c2ccsc2)cc1 (stereo not given)	?	nt	i	50µM*	nt
Cc1nn(-c2ccccc2)c2c1C(C1CC1)N(C1CCCN(C(=O)C3CC3)C1)C2=O (stereo not given)	-17%	nt	nt	i	nt
COc1ccc(-c2cccc(C(=O)NCCCc3ccccc3)c2)nn1	?	nt	nt	79µM*	nt

Screening results (PubChem BioAssay)
